Consider one sequence from article PMC7862700, “An all-to-all approach to the identification of sequence-specific readers for epigenetic DNA modifications on cytosine”.

Holding throughout (experiment): DAPPL (digital affinity profiling via proximity ligation, sequencing); 10 mM Tris-HCl pH 7.5, 50 mM NaCl, 1 mM DTT, 4% glycerol, room temperature, 30 min; GST-TFs on glutathione beads, 16-mer random dsDNA library, 0.1% formaldehyde crosslink after washing; high values mean tight binding
The target in one experiment is T1, FEV (Homo sapiens, UniProt Q99581 1-238).
T1 sequence: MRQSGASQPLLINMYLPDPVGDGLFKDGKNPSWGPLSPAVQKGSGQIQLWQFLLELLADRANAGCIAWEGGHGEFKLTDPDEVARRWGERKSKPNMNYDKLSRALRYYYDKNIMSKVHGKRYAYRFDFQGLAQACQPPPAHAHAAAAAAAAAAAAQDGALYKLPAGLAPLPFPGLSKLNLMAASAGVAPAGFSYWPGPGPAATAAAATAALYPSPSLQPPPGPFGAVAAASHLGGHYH
To be noted: protein: recombinant; tags: N-terminal GST; dsDNA, one strand shown. The procedure, abridged:
(§1)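 A tag-only sample was pooled with DNA-barcoded human transcription factors that had been expressed in yeast as GST fusions and captured on glutathione beads. The pools were incubated for 30 min at room temperature with 200 nmole of a random double-stranded 16-mer DNA library in Tris/NaCl/DTT/glycerol buffer, then washed, crosslinked with 0.1% formaldehyde, proximity-ligated (BsaI/T4 ligase, 1 h, 37 °C), PCR-amplified and sequenced on an Illumina NextSeq500. Binding signal is each hexamer's read frequency for a factor divided by its frequency for the tag-only sample.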

Another experiment concerns the target ETV5 (Homo sapiens, UniProt P41161 1-510). To be noted: protein: recombinant; tags: N-terminal GST; dsDNA, one strand shown. The procedure, abridged:
as §1

The next experiment addresses HSF1 (Homo sapiens, UniProt Q00613 1-529). To be noted: protein: recombinant; tags: N-terminal GST; chain copies: 3; dsDNA, one strand shown. A digest of the protocol:
as §1

A further experiment addresses T2, SPIC (Homo sapiens, UniProt Q8N5J4 1-248).
T2 sequence: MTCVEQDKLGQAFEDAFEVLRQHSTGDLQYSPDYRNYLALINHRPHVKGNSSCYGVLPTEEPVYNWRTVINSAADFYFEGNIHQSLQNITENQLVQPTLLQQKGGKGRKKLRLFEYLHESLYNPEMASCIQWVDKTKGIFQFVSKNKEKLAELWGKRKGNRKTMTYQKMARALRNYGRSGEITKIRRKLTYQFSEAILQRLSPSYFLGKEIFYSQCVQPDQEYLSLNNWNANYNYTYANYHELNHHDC
To be noted: protein: recombinant; tags: N-terminal GST; dsDNA, one strand shown. The procedure, abridged: as §1

In another experiment the target is ELF4 (Homo sapiens, UniProt Q99607 1-663). The conditions noted are these: protein: recombinant; tags: N-terminal GST; dsDNA, one strand shown. A digest of the protocol: as §1
The next experiment has as its target T3, ELK4 (Homo sapiens, UniProt P28324-2 1-405).
T3 sequence: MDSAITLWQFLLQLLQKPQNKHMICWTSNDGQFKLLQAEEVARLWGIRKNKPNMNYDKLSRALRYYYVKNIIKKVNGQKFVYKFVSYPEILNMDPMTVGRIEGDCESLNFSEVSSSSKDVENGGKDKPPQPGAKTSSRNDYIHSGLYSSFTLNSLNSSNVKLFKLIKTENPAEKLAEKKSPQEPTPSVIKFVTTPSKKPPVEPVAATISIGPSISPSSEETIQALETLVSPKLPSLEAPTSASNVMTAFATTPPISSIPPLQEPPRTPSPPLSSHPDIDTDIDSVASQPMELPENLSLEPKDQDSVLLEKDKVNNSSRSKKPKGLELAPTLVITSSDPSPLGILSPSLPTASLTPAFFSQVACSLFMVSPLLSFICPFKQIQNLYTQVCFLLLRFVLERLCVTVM
The conditions noted are these: protein: recombinant; tags: N-terminal GST; dsDNA, one strand shown. A digest of the protocol: as §1

The next experiment concerns the target T4, ETV2 (Homo sapiens, UniProt O00321 1-342).
T4 sequence: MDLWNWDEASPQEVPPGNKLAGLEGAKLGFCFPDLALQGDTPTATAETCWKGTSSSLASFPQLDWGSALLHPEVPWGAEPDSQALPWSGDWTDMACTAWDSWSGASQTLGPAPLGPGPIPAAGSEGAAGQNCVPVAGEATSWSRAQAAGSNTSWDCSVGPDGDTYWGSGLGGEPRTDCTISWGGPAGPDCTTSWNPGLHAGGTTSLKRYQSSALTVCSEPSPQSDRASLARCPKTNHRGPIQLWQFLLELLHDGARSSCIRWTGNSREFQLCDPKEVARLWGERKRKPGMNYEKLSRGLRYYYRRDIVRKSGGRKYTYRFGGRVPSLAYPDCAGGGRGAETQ
The conditions noted are these: protein: recombinant; tags: N-terminal GST; dsDNA, one strand shown. The procedure, abridged: as §1

Another experiment addresses T5, ELF3 (Homo sapiens, UniProt P78545 1-371).
T5 sequence: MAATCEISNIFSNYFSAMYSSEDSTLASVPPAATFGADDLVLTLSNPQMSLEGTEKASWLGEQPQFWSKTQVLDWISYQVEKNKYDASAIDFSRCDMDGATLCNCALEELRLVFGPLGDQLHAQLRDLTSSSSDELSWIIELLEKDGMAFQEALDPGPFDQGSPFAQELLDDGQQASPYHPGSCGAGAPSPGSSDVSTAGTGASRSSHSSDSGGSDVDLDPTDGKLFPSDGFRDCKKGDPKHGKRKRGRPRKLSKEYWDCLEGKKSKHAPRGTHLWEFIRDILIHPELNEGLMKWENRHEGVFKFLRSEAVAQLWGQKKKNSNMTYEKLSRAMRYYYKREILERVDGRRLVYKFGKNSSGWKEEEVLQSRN
To be noted: protein: recombinant; tags: N-terminal GST; dsDNA, one strand shown. A digest of the protocol: as §1

A further experiment addresses CRX (Homo sapiens, UniProt O43186 1-299). To be noted: protein: recombinant; tags: N-terminal GST; dsDNA, one strand shown. The procedure, abridged:
as §1

A further experiment addresses ETV1 (Homo sapiens, UniProt P50549 1-477). The conditions noted are these: protein: recombinant; tags: N-terminal GST; dsDNA, one strand shown. A digest of the protocol:
as §1

Another experiment concerns the target T6, ERF (Homo sapiens, UniProt P50548 1-548).
T6 sequence: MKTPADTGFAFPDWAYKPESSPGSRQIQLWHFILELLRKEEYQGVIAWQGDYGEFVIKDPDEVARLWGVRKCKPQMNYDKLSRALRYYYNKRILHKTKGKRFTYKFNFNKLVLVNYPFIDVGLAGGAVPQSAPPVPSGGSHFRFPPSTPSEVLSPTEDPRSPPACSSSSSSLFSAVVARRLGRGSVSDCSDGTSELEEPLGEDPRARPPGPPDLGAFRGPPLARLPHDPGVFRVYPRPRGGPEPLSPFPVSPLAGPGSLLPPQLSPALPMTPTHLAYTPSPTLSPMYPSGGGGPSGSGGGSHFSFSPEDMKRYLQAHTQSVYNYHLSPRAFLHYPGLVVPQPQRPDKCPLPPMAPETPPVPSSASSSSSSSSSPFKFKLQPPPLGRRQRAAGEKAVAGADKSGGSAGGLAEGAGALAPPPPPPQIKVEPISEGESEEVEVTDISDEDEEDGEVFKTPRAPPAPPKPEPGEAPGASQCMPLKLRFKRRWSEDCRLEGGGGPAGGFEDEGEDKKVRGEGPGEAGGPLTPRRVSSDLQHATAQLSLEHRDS
To be noted: protein: recombinant; tags: N-terminal GST; dsDNA, one strand shown. A digest of the protocol: as §1

In the next experiment the target is T7, ETV3L (Homo sapiens, UniProt Q6ZN32 1-361).
T7 sequence: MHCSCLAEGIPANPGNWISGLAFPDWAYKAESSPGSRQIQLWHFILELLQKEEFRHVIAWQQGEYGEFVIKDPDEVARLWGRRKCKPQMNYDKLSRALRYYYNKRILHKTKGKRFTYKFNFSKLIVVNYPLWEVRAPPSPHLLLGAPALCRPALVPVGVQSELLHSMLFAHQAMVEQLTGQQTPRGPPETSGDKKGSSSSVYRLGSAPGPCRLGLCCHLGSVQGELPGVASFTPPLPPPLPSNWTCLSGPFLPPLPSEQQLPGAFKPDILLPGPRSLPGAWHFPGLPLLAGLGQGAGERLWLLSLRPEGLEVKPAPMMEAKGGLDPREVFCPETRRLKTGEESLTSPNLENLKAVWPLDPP
To be noted: protein: recombinant; tags: N-terminal GST; dsDNA, one strand shown. The procedure, abridged:
as §1

The target in a further experiment is T8, ETS2 (Homo sapiens, UniProt P15036 1-469).
T8 sequence: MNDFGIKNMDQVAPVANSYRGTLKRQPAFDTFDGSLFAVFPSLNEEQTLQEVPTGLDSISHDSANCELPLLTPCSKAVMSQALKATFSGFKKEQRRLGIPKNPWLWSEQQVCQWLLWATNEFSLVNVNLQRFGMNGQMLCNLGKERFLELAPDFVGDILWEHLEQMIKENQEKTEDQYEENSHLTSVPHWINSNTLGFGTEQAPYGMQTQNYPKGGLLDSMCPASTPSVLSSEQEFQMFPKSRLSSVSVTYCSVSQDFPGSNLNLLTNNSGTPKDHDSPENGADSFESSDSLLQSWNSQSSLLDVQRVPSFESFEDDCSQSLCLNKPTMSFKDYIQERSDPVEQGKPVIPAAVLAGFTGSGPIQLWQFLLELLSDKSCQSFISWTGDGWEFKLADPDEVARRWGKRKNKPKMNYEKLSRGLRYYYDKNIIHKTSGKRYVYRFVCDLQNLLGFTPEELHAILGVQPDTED
The conditions noted are these: protein: recombinant; tags: N-terminal GST; dsDNA, one strand shown. A digest of the protocol:
as §1

A further experiment concerns the target T9, SPDEF (Homo sapiens, UniProt O95238 1-335).
T9 sequence: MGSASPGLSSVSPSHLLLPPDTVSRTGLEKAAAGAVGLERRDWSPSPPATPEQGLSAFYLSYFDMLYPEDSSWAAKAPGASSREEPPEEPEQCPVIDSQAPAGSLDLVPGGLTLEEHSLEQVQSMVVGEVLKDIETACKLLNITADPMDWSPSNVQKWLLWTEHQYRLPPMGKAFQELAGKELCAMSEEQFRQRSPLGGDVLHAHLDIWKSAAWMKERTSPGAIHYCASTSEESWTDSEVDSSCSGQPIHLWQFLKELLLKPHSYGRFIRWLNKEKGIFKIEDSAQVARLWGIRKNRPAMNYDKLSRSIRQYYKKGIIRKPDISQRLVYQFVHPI
The conditions noted are these: protein: recombinant; tags: N-terminal GST; dsDNA, one strand shown. A digest of the protocol: as §1

A further experiment has as its target T10, ETV7 (Homo sapiens, UniProt Q9Y603 1-341).
T10 sequence: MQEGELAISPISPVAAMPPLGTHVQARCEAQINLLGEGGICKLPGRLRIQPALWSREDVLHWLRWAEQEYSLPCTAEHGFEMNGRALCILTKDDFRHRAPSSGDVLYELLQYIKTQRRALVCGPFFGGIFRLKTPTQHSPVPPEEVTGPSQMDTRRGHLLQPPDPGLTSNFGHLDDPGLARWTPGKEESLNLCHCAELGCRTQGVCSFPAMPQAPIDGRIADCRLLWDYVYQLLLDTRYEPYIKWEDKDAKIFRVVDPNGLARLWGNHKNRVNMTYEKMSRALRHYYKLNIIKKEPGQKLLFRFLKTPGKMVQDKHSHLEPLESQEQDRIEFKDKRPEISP
The conditions noted are these: protein: recombinant; tags: N-terminal GST; dsDNA, one strand shown. The procedure, abridged: as §1

For the next experiment, the target named is T11, ELF5 (Homo sapiens, UniProt Q9UKW6-2 1-255).
T11 sequence: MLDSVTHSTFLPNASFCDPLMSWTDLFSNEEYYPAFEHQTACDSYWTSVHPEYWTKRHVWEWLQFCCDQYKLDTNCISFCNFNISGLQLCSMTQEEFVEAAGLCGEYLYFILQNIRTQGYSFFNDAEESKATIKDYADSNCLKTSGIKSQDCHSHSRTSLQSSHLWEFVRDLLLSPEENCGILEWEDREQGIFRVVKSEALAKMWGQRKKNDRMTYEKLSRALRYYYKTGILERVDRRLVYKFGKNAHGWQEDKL
The conditions noted are these: protein: recombinant; tags: N-terminal GST; dsDNA, one strand shown. The procedure, abridged:
as §1

For another experiment, the target named is T12, ETV3 (Homo sapiens, UniProt P41162-2 1-143).
T12 sequence: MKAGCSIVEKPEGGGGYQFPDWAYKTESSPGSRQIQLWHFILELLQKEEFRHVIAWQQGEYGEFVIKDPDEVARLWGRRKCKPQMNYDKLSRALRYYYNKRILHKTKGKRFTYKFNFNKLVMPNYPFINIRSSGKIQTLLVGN
The conditions noted are these: protein: recombinant; tags: N-terminal GST; dsDNA, one strand shown. The procedure, abridged: as §1

The next experiment has as its target ETV6 (Homo sapiens, UniProt P41212 1-452). To be noted: protein: recombinant; tags: N-terminal GST; dsDNA, one strand shown. The procedure, abridged:
as §1

Sequence of HSF1 (Q00613 whole entry): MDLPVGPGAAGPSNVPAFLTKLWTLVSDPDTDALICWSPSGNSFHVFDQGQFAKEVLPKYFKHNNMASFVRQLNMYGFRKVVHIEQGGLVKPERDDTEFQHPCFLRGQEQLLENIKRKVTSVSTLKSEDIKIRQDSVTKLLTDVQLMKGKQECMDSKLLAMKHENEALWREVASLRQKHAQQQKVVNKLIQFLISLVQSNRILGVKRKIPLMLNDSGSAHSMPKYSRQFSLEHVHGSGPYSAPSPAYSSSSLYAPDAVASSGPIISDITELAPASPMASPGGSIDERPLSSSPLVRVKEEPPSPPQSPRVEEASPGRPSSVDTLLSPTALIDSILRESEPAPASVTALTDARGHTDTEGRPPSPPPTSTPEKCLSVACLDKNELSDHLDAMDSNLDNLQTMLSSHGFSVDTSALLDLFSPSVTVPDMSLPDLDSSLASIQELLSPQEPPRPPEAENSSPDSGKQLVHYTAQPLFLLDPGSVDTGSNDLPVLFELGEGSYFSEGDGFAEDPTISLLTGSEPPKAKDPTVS
Sequence of ETV5 (P41161 whole entry): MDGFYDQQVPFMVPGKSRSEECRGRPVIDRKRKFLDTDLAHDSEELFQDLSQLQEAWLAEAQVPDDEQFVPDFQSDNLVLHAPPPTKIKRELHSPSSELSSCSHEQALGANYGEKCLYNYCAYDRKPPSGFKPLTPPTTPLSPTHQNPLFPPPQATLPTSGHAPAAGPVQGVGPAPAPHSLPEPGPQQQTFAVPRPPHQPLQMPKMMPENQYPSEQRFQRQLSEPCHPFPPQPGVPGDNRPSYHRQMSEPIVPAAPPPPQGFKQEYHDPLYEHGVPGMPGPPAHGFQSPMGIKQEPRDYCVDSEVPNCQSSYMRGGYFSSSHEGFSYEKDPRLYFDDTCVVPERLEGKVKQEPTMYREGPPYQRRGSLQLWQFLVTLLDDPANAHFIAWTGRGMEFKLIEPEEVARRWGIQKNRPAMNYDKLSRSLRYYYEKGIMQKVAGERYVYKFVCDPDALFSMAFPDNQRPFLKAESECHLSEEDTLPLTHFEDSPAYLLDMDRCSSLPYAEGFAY
Sequence of ELF4 (Q99607 whole entry): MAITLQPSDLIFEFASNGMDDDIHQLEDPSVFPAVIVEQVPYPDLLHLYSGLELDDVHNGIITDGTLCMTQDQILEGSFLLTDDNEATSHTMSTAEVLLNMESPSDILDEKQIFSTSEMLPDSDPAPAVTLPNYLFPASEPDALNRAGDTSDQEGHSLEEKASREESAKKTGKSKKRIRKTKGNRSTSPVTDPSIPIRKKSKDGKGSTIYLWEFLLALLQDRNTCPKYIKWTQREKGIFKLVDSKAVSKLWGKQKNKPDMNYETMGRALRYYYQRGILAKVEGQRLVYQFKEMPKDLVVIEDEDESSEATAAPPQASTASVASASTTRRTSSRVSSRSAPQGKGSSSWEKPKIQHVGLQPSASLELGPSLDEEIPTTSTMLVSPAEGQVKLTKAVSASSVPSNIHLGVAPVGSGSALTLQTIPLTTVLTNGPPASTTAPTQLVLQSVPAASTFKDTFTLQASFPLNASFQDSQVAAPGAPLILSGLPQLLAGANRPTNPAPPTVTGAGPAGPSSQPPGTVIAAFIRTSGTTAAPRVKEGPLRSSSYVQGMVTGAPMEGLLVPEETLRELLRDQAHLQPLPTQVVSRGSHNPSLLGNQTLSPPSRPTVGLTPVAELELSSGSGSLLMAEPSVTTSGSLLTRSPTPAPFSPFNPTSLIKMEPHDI
Sequence of ETV1 (P50549 whole entry): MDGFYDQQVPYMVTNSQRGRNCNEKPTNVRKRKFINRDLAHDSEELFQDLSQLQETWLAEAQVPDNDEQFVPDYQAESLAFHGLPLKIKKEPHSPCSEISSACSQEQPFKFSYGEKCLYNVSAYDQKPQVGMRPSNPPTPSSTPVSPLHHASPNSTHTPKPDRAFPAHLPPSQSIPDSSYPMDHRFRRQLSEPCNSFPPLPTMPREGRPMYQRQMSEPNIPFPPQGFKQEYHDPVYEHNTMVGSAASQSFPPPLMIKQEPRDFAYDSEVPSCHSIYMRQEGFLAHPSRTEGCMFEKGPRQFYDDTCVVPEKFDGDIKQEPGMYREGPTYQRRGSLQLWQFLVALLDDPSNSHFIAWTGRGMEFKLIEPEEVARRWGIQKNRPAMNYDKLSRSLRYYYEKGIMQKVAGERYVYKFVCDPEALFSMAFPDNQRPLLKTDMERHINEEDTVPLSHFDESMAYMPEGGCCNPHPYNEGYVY
Sequence of ETV6 (P41212 whole entry): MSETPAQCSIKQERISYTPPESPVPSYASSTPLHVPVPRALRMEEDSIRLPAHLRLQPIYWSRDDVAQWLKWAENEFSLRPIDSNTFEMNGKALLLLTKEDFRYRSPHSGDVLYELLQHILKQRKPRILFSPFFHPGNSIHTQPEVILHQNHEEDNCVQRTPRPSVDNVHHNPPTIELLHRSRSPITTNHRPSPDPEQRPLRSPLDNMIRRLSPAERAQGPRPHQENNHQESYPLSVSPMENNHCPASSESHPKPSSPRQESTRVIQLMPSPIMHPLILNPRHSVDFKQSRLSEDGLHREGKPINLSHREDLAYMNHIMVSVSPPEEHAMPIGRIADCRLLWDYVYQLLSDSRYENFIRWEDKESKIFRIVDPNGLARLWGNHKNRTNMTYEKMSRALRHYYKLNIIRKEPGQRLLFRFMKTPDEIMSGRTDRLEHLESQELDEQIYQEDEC
Sequence of CRX (O43186 whole entry): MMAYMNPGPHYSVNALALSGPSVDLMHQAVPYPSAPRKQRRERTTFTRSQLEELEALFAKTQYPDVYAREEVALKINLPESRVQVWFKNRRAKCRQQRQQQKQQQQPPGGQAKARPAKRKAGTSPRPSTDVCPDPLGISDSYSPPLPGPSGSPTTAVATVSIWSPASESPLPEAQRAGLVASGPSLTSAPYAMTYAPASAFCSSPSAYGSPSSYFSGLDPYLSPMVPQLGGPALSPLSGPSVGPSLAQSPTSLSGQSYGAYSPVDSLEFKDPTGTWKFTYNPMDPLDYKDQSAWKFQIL

On to AATTGC, for which the binding signal with FEV is 1.39 fold enrichment (6-mer frequency, TF over GST control); with ETV5 it was 1.43 fold enrichment (6-mer frequency, TF over GST control); with HSF1, 1.24 fold enrichment (6-mer frequency, TF over GST control); with SPIC, 1.2 fold enrichment (6-mer frequency, TF over GST control); with ELF4 it was 1.36 fold enrichment (6-mer frequency, TF over GST control); with ELK4, 1.29 fold enrichment (6-mer frequency, TF over GST control). For the same sequence, the binding signal in the experiment with ETV2 was 1.44 fold enrichment (6-mer frequency, TF over GST control); in the experiment with ELF3, 1.5 fold enrichment (6-mer frequency, TF over GST control); with CRX, 1.17 fold enrichment (6-mer frequency, TF over GST control); with ETV1, 1.35 fold enrichment (6-mer frequency, TF over GST control); with ERF it was 1.43 fold enrichment (6-mer frequency, TF over GST control); with ETV3L, 1.35 fold enrichment (6-mer frequency, TF over GST control). For the same sequence, the binding signal is 1.37 fold enrichment (6-mer frequency, TF over GST control) with ETS2; 1.27 fold enrichment (6-mer frequency, TF over GST control) in the experiment with SPDEF; 1.38 fold enrichment (6-mer frequency, TF over GST control) with ETV7; 1.38 fold enrichment (6-mer frequency, TF over GST control) with ELF5; 1.35 fold enrichment (6-mer frequency, TF over GST control) in the experiment with ETV3; 1.43 fold enrichment (6-mer frequency, TF over GST control) with ETV6.
